In PubChem BioAssay (Tox21):
Records with an inconclusive call do not appear. Active and inactive are the calls of the source. Unless noted, calls follow the shape of the dose curve; as a rule, active = well fitted curve in the direction sought with a large enough effect in the repeat runs; inconclusive = weak or mixed curves; inactive = no such curve, though single readings can be large; an effect the other way counts as inactive or inconclusive.

Key:
[1] = qHTS assay to identify small molecule agonists of the peroxisome proliferator-activated receptor delta (PPARd) signaling pathway - cell viability counter screen (AID 743211); also: % is scaled to controls: 0 for no effect and ±100 for the full control effect; nearly all actives have a fitted effect of over 55% in size
Summary of the method: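 Read-out: CellTiter-Glo luminescence, 30 min RT, measured in the same wells as the beta-lactamase reporter. Cells: GeneBLAzer PPAR delta UAS-bla HEK293H, 3000 cells/well, compound exposure 17 h at 37C.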

[2] = molecular target: Peroxisome proliferator-activated receptor delta (Homo sapiens) (UniProt Q03181); experiment: qHTS assay to identify small molecule agonists of the peroxisome proliferator-activated receptor delta (PPARd) signaling pathway (AID 743212; calls by dose curve; also: % is scaled to controls: 0 for no effect and ±100 for the full control effect)
Sequence of Peroxisome proliferator-activated receptor delta (Homo sapiens) (Q03181 whole entry, looked up): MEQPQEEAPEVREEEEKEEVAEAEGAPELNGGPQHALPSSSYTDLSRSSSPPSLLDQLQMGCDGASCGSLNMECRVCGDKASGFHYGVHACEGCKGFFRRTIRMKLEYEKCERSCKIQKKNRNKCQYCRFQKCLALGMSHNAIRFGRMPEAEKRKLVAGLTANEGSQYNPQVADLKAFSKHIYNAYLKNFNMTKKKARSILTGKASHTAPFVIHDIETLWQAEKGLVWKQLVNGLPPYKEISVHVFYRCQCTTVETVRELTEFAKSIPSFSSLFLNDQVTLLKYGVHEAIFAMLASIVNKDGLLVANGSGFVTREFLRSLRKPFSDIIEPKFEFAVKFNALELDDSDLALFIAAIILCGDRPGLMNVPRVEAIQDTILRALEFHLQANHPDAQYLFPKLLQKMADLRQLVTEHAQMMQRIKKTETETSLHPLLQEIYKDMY
Summary of the method: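 Beta-lactamase reporter read by fluorescence (LiveBLAzer B/G FRET, 2 h, room temperature). Test agents, in DMSO, incubated at 37 C with PPARd-bla HEK293H cells.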

[3] = qHTS assay to identify small molecule antagonists of the peroxisome proliferator-activated receptor delta (PPARd) signaling pathway - cell viability counter screen (AID 743213); also: % is scaled to controls: 0 for no effect and ±100 for the full control effect; nearly all actives have a fitted effect of over 50% in size
Summary of the method: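 HEK293H cells with the PPARd UAS-bla reporter, co-treated 17 h at 37 C with compounds and L165041 (300 nM final), were lysed with CellTiter-Glo. Luminescence indicated viable cell content.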

[4] = qHTS assay to identify small molecule agonists of the farnesoid-X-receptor (FXR) signaling pathway - cell viability counter screen (AID 743218); also: % is scaled to controls: 0 for no effect and ±100 for the full control effect; nearly all actives have a fitted effect of over 45% in size
Summary of the method: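 Same-well cytotoxicity check on FXR-UAS-bla HEK 293T cells: 5 h attachment, 16 h compound at 37 C, CellTiter-Glo luminescence read at room temperature after 30 min.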

[5] = qHTS assay to identify small molecule antagonists of the farnesoid-X-receptor (FXR) signaling pathway - cell viability counter screen (AID 743221; active = well fitted cell-killing curve with a large enough effect in the repeat runs, not every such curve was filed as active; also: % is scaled to controls: 0 for no effect and ±100 for the full control effect; nearly all actives have a fitted effect of over 50% in size)
Summary of the method: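 HEK 293T FXR-bla cells, 5 h pre-incubation; compound + CDCA 50 uM final, 16 h, 37 C; beta-lactamase FRET read first, then CellTiter-Glo luminescence, 30 min RT.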

[6] = molecular target: Vitamin D3 receptor (Homo sapiens) (UniProt P11473); experiment: qHTS assay to identify small molecule antagonists of the vitamin D receptor (VDR) signaling pathway (AID 743223; active = well fitted inhibition curve with a large enough effect in the signal ratio in the repeat runs, not every such curve was filed as active; the % refers to the signal ratio; also: % is scaled to controls: 0 for no effect and ±100 for the full control effect)
Sequence of Vitamin D3 receptor (Homo sapiens) (P11473 whole entry, looked up): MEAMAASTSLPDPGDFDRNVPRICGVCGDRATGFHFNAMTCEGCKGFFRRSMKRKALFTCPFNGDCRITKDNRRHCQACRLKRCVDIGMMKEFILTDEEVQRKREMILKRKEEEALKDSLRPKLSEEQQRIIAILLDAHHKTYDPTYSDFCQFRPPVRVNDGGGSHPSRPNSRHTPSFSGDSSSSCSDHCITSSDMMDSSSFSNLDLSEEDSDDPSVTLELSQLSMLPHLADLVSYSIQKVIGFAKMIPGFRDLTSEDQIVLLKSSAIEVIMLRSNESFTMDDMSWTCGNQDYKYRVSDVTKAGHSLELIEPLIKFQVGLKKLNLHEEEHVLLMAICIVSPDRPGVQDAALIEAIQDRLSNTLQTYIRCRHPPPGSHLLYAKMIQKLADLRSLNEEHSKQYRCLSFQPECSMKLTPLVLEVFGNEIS
Summary of the method: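 Beta-lactamase reporter read-out: FRET substrate fluorescence after 2 h at room temperature, following 16 h exposure of VDR-bla cells to test compound plus 3 nM (final) 1alpha,25-dihydroxyvitamin D3 agonist at 37C.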

[7] = qHTS assay to identify small molecule agonists of the vitamin D receptor (VDR) signaling pathway - cell viability counter screen (AID 743224); also: series mostly up to about 63 µM; % is scaled to controls: 0 for no effect and ±100 for the full control effect; nearly all actives have a fitted effect of over 50% in size
Summary of the method: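 Counter screen for cytotoxicity: VDR-bla cells at 2,000 cells/well, 16 h compound exposure, then CellTiter-Glo luminescence after the beta-lactamase measurement.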

[8] = qHTS assay to identify small molecule antagonists of the vitamin D receptor (VDR) signaling pathway - cell viability counter screen (AID 743225); also: % is scaled to controls: 0 for no effect and ±100 for the full control effect; nearly all actives have a fitted effect of over 50% in size
Summary of the method: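 Viability counter screen run in the same wells as the beta-lactamase reporter assay: HEK 293T VDR-UAS-bla cells, 16 h compound exposure at 37C with 3 nM (final) 1-alpha,25-dihydroxyvitamin D3. CellTiter-Glo luminescence, 30 min, room temperature.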

[9] = qHTS assay to identify small molecule agonists of the NFkB signaling pathway (AID 1159509; active = well fitted curve in the direction sought with a large enough effect in the signal ratio in the repeat runs, not every such curve was filed as active; the % refers to the signal ratio; also: series mostly up to about 61 µM; % is scaled to controls: 0 for no effect and ±100 for the full control effect)
Summary of the method: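 Beta-lactamase reporter assay run in quantitative high-throughput format on an NF-kB-responsive ME-180 line, with 5 hr compound treatment and a FRET-based blue/green fluorescence readout.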

[10] = qHTS assay to identify small molecule agonists of the NFkB signaling pathway - cell viability counter screen (AID 1159515; calls by dose curve; also: series mostly up to about 61 µM; % is scaled to controls: 0 for no effect and ±100 for the full control effect; nearly all actives have a fitted effect of over 55% in size)
Summary of the method: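 Counter screen run alongside the NFkB-bla agonist assay: ME-180 reporter cells exposed to compounds for 5 hr, then lysed with CellTiter-Glo in the same wells. Luminescence, read after 30 min, reflects viable cells.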

[11] = qHTS assay to identify small molecule agonists of the endoplasmic reticulum stress response signaling pathway (AID 1159516; active = well fitted activation curve with a large enough effect in the signal ratio in the repeat runs, not every such curve was filed as active; the % refers to the signal ratio; also: % is scaled to controls: 0 for no effect and ±100 for the full control effect)
Summary of the method: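 For this screen, HeLa cells stably carrying beta-lactamase under the ER stress response element received test compounds, positive controls or DMSO for 5 hr at 37 C; B/G FRET substrate was then added and dual-wavelength emission recorded.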

[12] = qHTS assay to identify small molecule agonists of the endoplasmic reticulum stress response signaling pathway - cell viability counter screen (AID 1159517; calls by dose curve)
Summary of the method: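 Cytotoxicity of test compounds toward ESRE-bla HeLa cells was assessed after 5 hr exposure. The luminescent CellTiter-Glo signal was measured 30 min after reagent addition.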

[13] = qHTS assay to identify small molecule antagonists of the retinoid-related orphan receptor gamma (ROR-gamma) signaling pathway - cell viability counter screen (AID 1159520)
Summary of the method: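 Tet-on ROR gamma CHO cells (1,000/well) were plated 4 hr, given compounds in DMSO for 2 hr at 37 C, then induced with 1 uM final doxycycline for 16 hr. Viability was read as ATP by CellTiter-Glo luminescence after 30 min.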

[14] = molecular target: Nuclear receptor ROR-gamma (Homo sapiens) (UniProt P51449); experiment: qHTS assay to identify small molecule antagonists of the retinoid-related orphan receptor gamma (ROR-gamma) signaling pathway (AID 1159521)
Summary of the method: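 Luminescence readout (ONE-Glo, 30 min RT) after 16 h doxycycline induction; loss of signal scored as antagonism. CHO cells with TET-inducible RORγ and RORE-LUC reporter; compounds added 2 h before 1 uM final doxycycline.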

[15] = qHTS assay to identify small molecule agonists of the AP-1 signaling pathway (AID 1159526; calls by dose curve; also: % is scaled to controls: 0 for no effect and ±100 for the full control effect)
[16] = molecular target: Bile acid receptor (Homo sapiens) (UniProt Q96RI1); experiment: qHTS assay to identify small molecule antagonists of the farnesoid-X-receptor (FXR) signaling pathway (AID 743217; active = well fitted inhibition curve with a large enough effect in the signal ratio in the repeat runs, not every such curve was filed as active; the % refers to the signal ratio; also: % is scaled to controls: 0 for no effect and ±100 for the full control effect)
Sequence of Bile acid receptor (Homo sapiens) (Q96RI1 whole entry, looked up): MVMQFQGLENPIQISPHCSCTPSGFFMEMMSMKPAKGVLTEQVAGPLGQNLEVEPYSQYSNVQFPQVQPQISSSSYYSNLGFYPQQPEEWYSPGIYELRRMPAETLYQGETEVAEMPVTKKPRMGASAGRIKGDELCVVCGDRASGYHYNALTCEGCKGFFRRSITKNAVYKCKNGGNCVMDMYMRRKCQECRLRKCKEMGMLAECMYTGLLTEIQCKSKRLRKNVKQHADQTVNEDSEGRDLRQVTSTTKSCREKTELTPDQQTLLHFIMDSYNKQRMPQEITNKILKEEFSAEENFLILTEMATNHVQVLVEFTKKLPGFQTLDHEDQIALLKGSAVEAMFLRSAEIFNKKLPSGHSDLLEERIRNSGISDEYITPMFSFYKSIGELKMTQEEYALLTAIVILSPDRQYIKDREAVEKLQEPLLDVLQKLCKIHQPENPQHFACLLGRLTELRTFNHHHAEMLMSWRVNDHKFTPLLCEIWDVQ
Summary of the method: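 Quantitative HTS, beta-lactamase reporter format: FXR-UAS-bla HEK 293T cells co-treated 16 h at 37 °C with compounds and 50 uM final chenodeoxycholic acid, then read by B/G FRET fluorescence.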

[17] = molecular target: Bile acid receptor (Homo sapiens) (UniProt Q96RI1); experiment: qHTS assay to identify small molecule agonists of the farnesoid-X-receptor (FXR) signaling pathway (AID 743220; active = well fitted activation curve with a large enough effect in the signal ratio in the repeat runs, not every such curve was filed as active; the % refers to the signal ratio; also: % is scaled to controls: 0 for no effect and ±100 for the full control effect)
Summary of the method: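 FXR-UAS-bla HEK 293T cells carrying a UAS-driven beta-lactamase reporter were plated for 5 h at 37C/5% CO2, then exposed to DMSO-dissolved Tox21 10K compounds for 16 h at 37C. A LiveBLAzer B/G FRET substrate was loaded for 2 h at room temperature before fluorescence reading.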

[18] = molecular target: Vitamin D3 receptor (Homo sapiens) (UniProt P11473); experiment: qHTS assay to identify small molecule agonists of the vitamin D receptor (VDR) signaling pathway (AID 743222; calls by dose curve; also: % is scaled to controls: 0 for no effect and ±100 for the full control effect)
Summary of the method: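 Using LiveBLAzer B/G FRET detection, agonism was scored in VDR-bla cells exposed overnight (16 h, 37C) to DMSO-dissolved compounds; substrate incubation was 2 h at room temperature.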

[19] = molecular target: Peroxisome proliferator-activated receptor delta (Homo sapiens) (UniProt Q03181); experiment: qHTS assay to identify small molecule antagonists of the peroxisome proliferator-activated receptor delta (PPARd) signaling pathway (AID 743215; active = well fitted inhibition curve with a large enough effect in the signal ratio in the repeat runs, not every such curve was filed as active; the % refers to the signal ratio)
Summary of the method: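 Screen format: qHTS, antagonist mode. HEK293H PPARd-bla cells received compound and 300 nM L165041 (final), 17 h, 37 C. Beta-lactamase detected via FRET substrate fluorescence, 2 h, room temperature.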

[20] = qHTS assay to identify small molecule agonists of the AP-1 signaling pathway - cell viability counter screen (AID 1159525; calls by dose curve; also: nearly all actives have a fitted effect of over 55% in size)
Summary of the method: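 Each titration point was normalised to DMSO and tetra n-octyl ammonium bromide controls. The read was Cell Titer Glo luminescence after 30 min at RT, following 5 h compound exposure of ME-180 AP-1-bla cells at 37 °C.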

CN[C@@H]1[C@@H](O)[C@@H](O[C@@H]2[C@H](O)[C@H](O[C@H]3OC(CN)=CC[C@H]3N)[C@@H](N)C[C@H]2N)OCC1(C)O (some centres not stated)
inactive: outcome [1] | outcome [2] | outcome [3] | Potency [4] | outcome [5] | outcome [6] | outcome [7] | outcome [8] | outcome [9] | outcome [10] | outcome [11] | outcome [12] | outcome [13] | outcome [14] | outcome [15]

CC1CCC(C(C)(C)S)C(=O)C1 (configuration not stated)
inactive: outcome [2] | outcome [3] | outcome [16] | outcome [17] | outcome [6] | outcome [7] | outcome [8] | outcome [9] | outcome [10] | outcome [11] | outcome [12] | outcome [13] | outcome [14] | outcome [15]

CNC(=O)NC
inactive: outcome [2] | outcome [16] | Potency [4] | outcome [17] | outcome [5] | outcome [18] | outcome [6] | outcome [7] | outcome [9] | outcome [10] | outcome [11] | outcome [12] | outcome [13] | outcome [14] | outcome [15]

O=C(O)Cc1cccc(-c2cc(CCCCCCc3ccc(O[C@H]4O[C@H](CO)[C@@H](O)[C@H](O)[C@@H]4O)c(-c4cccc(CC(=O)O)c4)c3)ccc2O[C@H]2O[C@H](CO)[C@@H](O)[C@H](O)[C@@H]2O)c1
inactive: activity change, negative = cytotoxicity [1] 4.03% [at 0.55 µM] | activation [2] -0.0045% [at 0.55 µM] | viability change, negative = cytotoxic [3] 9.66% [at 0.575 µM] | ratio activity, negative = inhibition [19] -1.95% [at 0.575 µM] | activity change, negative = inhibition [16] -1.58% [at 0.55 µM] | viability change, negative = cytotoxic [4] 5.41% [at 0.55 µM] | activation [17] 5.49% [at 0.55 µM] | activity change, negative = cytotoxicity [5] 0.163% [at 0.55 µM] | activity change, negative = cytotoxicity [7] -3.17% [at 0.55 µM] | viability change, negative = cytotoxic [8] 5.12% [at 0.628 µM] | activation [9] 0.357% [at 0.628 µM] | activity, negative = cytotoxic [10] 0.959% [at 0.628 µM] | activation [11] 1.35% [at 0.628 µM] | activity change, negative = cytotoxicity [12] 4.41% [at 0.628 µM] | activity, negative = cytotoxicity [13] 0.991% [at 0.349 µM] | activity change, negative = inhibition [14] -17.6% [at 0.35 µM] | activation [15] -4.69% [at 0.29 µM]

CCC(CO)CO
inactive: outcome [1] | outcome [2] | outcome [3] | outcome [19] | Potency [4] | outcome [5] | outcome [18] | outcome [7] | outcome [8] | outcome [9] | outcome [10] | outcome [11] | outcome [12] | outcome [13] | outcome [20] | outcome [15]

NC(Cc1c[nH]c2ccccc12)C(=O)O (configuration not stated)
inactive: outcome [2] | outcome [3] | Potency [4] | outcome [18] | outcome [6] | outcome [7] | outcome [8] | outcome [9] | outcome [10] | outcome [11] | outcome [12] | outcome [13] | outcome [14] | outcome [20] | outcome [15]

O=c1[nH]c(=O)c2ccccc2o1
inactive: outcome [1] | outcome [3] | outcome [16] | Potency [4] | outcome [17] | outcome [5] | outcome [7] | outcome [8] | outcome [9] | outcome [10] | outcome [11] | outcome [12] | outcome [13] | outcome [14] | outcome [15]
